# Assay outcomes: PubChem BioAssay, National Center for Advancing Translational Sciences (NCATS)
# The full list was thinned out, with hits kept by preference.
# RE007 growth inh: qHTS Assay for Inhibitors of the HIV-1 protein Vpr | AID 651644, 2012 | S. pombe RE007 Vpr strain, BacTiter-Glo ATP luminescence, 24 h | Potency, µM (doses to about 92.2 µM), for inactives: at the highest dose activity change, negative = less growth, most hits filed as inhibitors | 0.21% of 360,000 active; active = well fitted falling curve with a large enough effect; inconclusive = small, poorly fitted or top-dose-only effect; inactive = no such curve, though single readings can be large or run the other way; note: potency is the fitted concentration of half-maximal effect; % is set by controls: 0 for no effect and ±100 for the full control effect; nearly all actives have a fitted effect of over 50% in size
#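 Fission yeast RE007 carrying one integrated HIV-1 vpr copy, seeded at OD 0.01 in PMG+AL medium with 23 nL pinned compound. Grown 24 h at 30 degrees; viability read by BacTiter-Glo luminescence after 5 min.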
# TbPYK inhibitor: qHTS of Trypanosoma Brucei Inhibitors | pyruvate kinase (Trypanosoma brucei), Q57TT1 | TbPYK enzyme, Kinase-Glo Plus ATP luminescence, 45 min | Potency, µM (highest dose often 76.8 µM), without a hit: at the highest dose activity, negative = inhibition, usual class: inhibitors | 0.12% of 410,000 active | AID 624173, 2012; note: potency is the fitted concentration of half-maximal effect; % is set by controls: 0 for no effect and ±100 for the full control effect; nearly all actives have a fitted effect of over 50% in size
#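 TbPYK + substrate in 50 mM TEA pH 7.2, 100 mM KCl, 10 mM MgCl2, 0.05% BSA, 0.01% Tween-20; cpd pinned; ADP 130 uM final; 45 min RT; Kinase-Glo Plus 10 min; luminescence endpoint.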
# CHX counter: Cycloheximide Counterscreen for Small Molecule Inhibitors of Shiga Toxin; cell reporter, cycloheximide protein synthesis inhibition counterscreen; max response, %; 12% of 300,000 active; AID 2314, 2010; in the data active = max response mostly above about 13%, no sharp cut-off; inactive = mostly below about 14%; note: read at 38.3 µM for the half of the compounds with a filed dose; 0% is about no effect
# FBPA Giardia inh: qHTS Assay for Inhibitors of Fructose-1,6-bisphosphate Aldolase from Giardia Lamblia | A8B2U2 | purified Giardia FBPA | Potency, µM (titrated, usually from 59.6 µM), without a hit: at the top dose activity, negative = inhibition, usual class: inhibitors | 0.71% of 290,000 active; note: potency is the fitted concentration of half-maximal effect; % is set by controls: 0 for no effect and ±100 for the full control effect; nearly all actives have a fitted effect of over 55% in size
# Target sequence (A8B2U2 whole entry, looked up): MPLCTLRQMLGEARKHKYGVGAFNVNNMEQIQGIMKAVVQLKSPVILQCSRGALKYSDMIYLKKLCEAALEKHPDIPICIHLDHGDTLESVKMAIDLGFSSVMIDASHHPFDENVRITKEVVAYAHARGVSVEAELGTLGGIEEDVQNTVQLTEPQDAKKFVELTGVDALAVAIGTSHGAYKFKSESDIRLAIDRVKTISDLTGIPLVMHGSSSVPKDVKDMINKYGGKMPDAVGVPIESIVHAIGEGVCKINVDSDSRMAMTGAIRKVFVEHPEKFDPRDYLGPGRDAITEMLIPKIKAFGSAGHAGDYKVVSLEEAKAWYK
#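 Giardia FBPA (40 nM reagent) was preincubated 10 min at RT with compound (up to 57.5 uM final), then substrate plus GAPDH/TPI/NAD/arsenate coupling system with diaphorase/resazurin was added; resorufin fluorescence (525/598 nm) was read after 20 min.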
# LmPK inhibitor: qHTS Assay for Inhibitors of Leishmania Mexicana Pyruvate Kinase (LmPK); Q27686; purified LmPK, Kinase-Glo ATP luminescence, 1 h; Potency, µM (titrated, usually from 57.5 µM), without a hit: at the highest dose activity change, negative = inhibition, actives largely listed as inhibitors; 0.37% of 290,000 active; note: potency is the fitted concentration of half-maximal effect; % is set by controls: 0 for no effect and ±100 for the full control effect
#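 Pyruvate kinase activity monitored as ATP production (luciferase luminescence). Conditions: 0.1 nM enzyme, 0.5 mM PEP, 0.1 mM ADP, 1 h, RT; normalized against uninhibited and no-enzyme wells.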
# Shiga toxin inh: A qHTS for Small Molecule Inhibitors of Shiga Toxin; Vero cells, Shiga toxin protein synthesis inhibition reporter; inhibition, % at 38.7 µM; 9.2% of 290,000 active; AID 2315, 2010; in the data active = inhibition mostly above about 28%, no sharp cut-off; inactive = mostly below about 43%; note: 0% is about no effect
# * marks the source's active call; other numbers are inactive results; ? = inconclusive; / = no result given. Unless noted, calls come from the whole dose curve; as a rule, active = well fitted curve in the direction sought with a large enough effect; inconclusive = small, poorly fitted or top-dose-only effect, or another doubt; inactive = no such curve, though single readings can be large; an effect the other way counts as inactive or inconclusive.
SMILES,RE007 growth inh,TbPYK inhibitor,CHX counter,FBPA Giardia inh,LmPK inhibitor,Shiga toxin inh
Cc1cc(C(=O)OCn2nnc3ccccc3c2=O)c(C)n1-c1ccccc1,7%,-6%,62*,6%,2%,69*
CCCCC1CCC(C(=O)N(CCCC)c2c(N)n(CCCC)c(=O)[nH]c2=O)CC1 (centres undefined),1%,-4%,2,/,-4%,12
Cc1ccc2nc(-c3ccc(N4C(=NC(=O)CCC(=O)O)SC5CS(=O)(=O)CC54)cc3)sc2c1 (centres undefined),4%,-13%,37*,6%,13%,124*
COc1cc(Cl)ccc1OCc1cc(C(=O)NCC(C)c2ccccc2)no1 (centres undefined),-3%,3%,25*,-3%,10%,33
CC(=O)N/C(=N\c1nc(C)cc(C)n1)Nc1ccc2ccccc2c1,-4%,-21%,40*,0%,12%,125*
Cc1cccc(OCc2nc(-c3ccccn3)n[nH]2)c1,-23%,-3%,16,?,6%,28
Cc1ccc(C(=O)Nc2nc(-c3ccccn3)cs2)s1,?,-3%,/,/,/,/
O=C(NCc1ccccc1)c1cnc(Cl)c(Cl)c1,1%,-5%,23*,13%,1%,20
O=C1CCN(CCc2ccccc2)CCN1[C@H](CSc1ccccc1)c1ccccc1,-5%,1%,15*,-5%,1%,13
c1ccc(Nc2nc(NCc3ccco3)c3ccccc3n2)cc1,13%,0%,16*,-12%,-2%,33*
COc1ccc(C(=O)N2CCC3(CC2)NCCc2[nH]cnc23)cc1,15%,3%,-3,/,3%,-5
Cc1ccc(C2=NS(=O)(=O)N(C)C(C(=O)Nc3cc(C)n(CC(=O)N4CCC(C)CC4)n3)=C2)cc1,-5%,3%,9,-6%,-1%,-5
CCn1nccc1C(=O)Nc1ccc(Cl)cn1,-6%,-13%,60*,-4%,28µM*,70*
CCc1ccccc1N1CSC2=C(C#N)C(c3ccccc3F)CC(=O)N2C1 (centres undefined),-14%,8.9µM*,-2,6.3µM*,14%,5
CC(=O)N1CCc2cc(CNS(=O)(=O)c3ccc(F)cc3)ccc21,/,6%,/,/,/,/
Cc1ccc(Cn2c(SCC(=O)NCc3ccco3)nc3ccsc3c2=O)cc1,11%,1%,27*,2%,6%,42
Cc1nc2ccccc2c(=O)n1/N=C/c1ccc(O)cc1,1%,0%,1,1%,7%,17
CC(C)(C)c1cc[n+](C2=C([O-])c3ccccc3C(=O)/C2=N\S(=O)(=O)c2ccccc2)cc1,0%,-1%,58*,?,-19%,95*
CC1=C(/C=C/C(=C/C=C/C(C)=C/C(=O)O)c2ccc(C)cc2)C(C)(C)CCC1,/,/,61*,-5%,/,91*
COc1ccc(C(CC(=O)c2ccc(O)cc2)S(=O)(=O)c2ccc(C)cc2)cc1 (centres undefined),-13%,-10%,42*,-2%,-12%,66*
CC(C)C(=O)Nc1nc2cc3c(cc2s1)OCCO3,3%,1%,55*,-1%,-8%,93*
Cc1cccc(N2CSC3=C(C#N)C(c4ccc(C)o4)CC(=O)N3C2)c1 (centres undefined),/,/,11*,?,2%,26
COC(=O)c1ccc(/C=N/Nc2nc3ccccc3[nH]2)cc1,-11%,-8%,47*,-2%,-6%,151*
COCCNc1nc(-c2cc3ccccc3o2)cs1,-17%,-8%,83*,0%,-5%,74*
CCCN(Cc1cc2cccc(C)c2[nH]c1=O)C(=O)c1cccc(Cl)c1,/,-1%,/,/,/,/
SMILES,RE007 growth inh,TbPYK inhibitor,CHX counter,FBPA Giardia inh,LmPK inhibitor,Shiga toxin inh
CCOC(=O)c1c(C)[nH]c(C(=O)COC(=O)[C@H](C)NC(=O)c2ccccc2Cl)c1C,-8%,-1%,28*,2%,3%,49*
CC1(C)CC(=O)c2cc(-c3nc(-c4ccc(Cl)cc4)cs3)c(=O)n(-c3cccc(F)c3)c2C1,/,-1%,/,/,/,/
Cc1ccsc1/C=C/c1ccc2cccc(O)c2n1,?,6%,66*,-12%,?,72*
COc1ccc(Nc2c(-c3ccco3)nc3ccc(C)cn23)cc1,-2%,0%,31*,-10%,-6%,38
O=C(Nc1cccc(S(=O)(=O)N2CCCCCC2)c1)c1ccc2ccccc2n1,-3%,0%,22*,-2%,-5%,3
COc1ccc(NC(=O)c2cnn(-c3ccccc3)c2C)cc1,0%,-23%,36*,4%,-20%,/
CCOC(=O)C(C#N)c1ccccn1 (centres undefined),-2%,?,29*,-5%,-24%,64
Cc1ccc(OCC(=O)Nc2ccc3nn(-c4ccc(C)cc4)nc3c2)cc1,/,-5%,/,/,/,/
CON(C)C(=O)Nc1ccc(Cl)cc1,-12%,-3%,12*,1%,-9%,26
O=C(O)Cc1ccc(NC(=O)c2ccc(NC(=O)c3ccco3)cc2)cc1,-12%,-1%,-1,-1%,-6%,18
CCCCN1C[C@H](c2ccccc2)[C@@H](CC(=O)NC)C1=O,-7%,7%,/,/,/,/
C=CCc1c(C)[nH]c2c(OC)cccc2c1=S,0%,?,-3,-27%,2µM*,-6
O=c1c2ccccc2nnn1CSc1ccccc1,-9%,-2%,45*,-2%,?,92*
CCSc1nnc(-c2cc(Br)ccc2N=Cc2c(C)[nH]n(-c3ccccc3)c2=O)c(=O)[nH]1,-19%,-5%,-4,-2%,3%,-3
Cc1ccc(OCC(=O)O/N=C(\N)c2ccncc2)c(C)c1,-2%,-4%,33*,4%,-3%,114*
CSc1nc2ccc(NC(=O)c3ccccn3)cc2s1,?,-14%,38*,1%,-29%,105*
NC1=NC(=O)/C(=C/C=C/c2cccs2)S1,-2%,-3%,/,/,/,/
Cc1ccc(CN2C(=O)c3ccccc3S(=O)(=O)c3ccc(C(=O)OCC4CCCO4)cc32)cc1 (centres undefined),/,4%,/,/,/,/
Cc1ccc(-n2ncc(C(=O)NCCc3ccsc3)c2C2CCN(C(=O)OC(C)(C)C)CC2)c(C)c1,/,0%,/,/,/,/
COc1cc(/C=N/Nc2nc3ccccc3s2)cc([N+](=O)[O-])c1O,4%,-7%,19*,-14%,-7%,56*
CCc1ccc(-c2nc(CS(=O)CC(=O)NCCN3CCCCCC3)c(C)o2)cc1 (centres undefined),7%,-2%,27*,-19%,-1%,22
Oc1c(Br)cc(Br)cc1C=Nc1ccc2c(c1)OCCO2,-13%,-5%,32*,-26%,-4%,50*
